We go through 94 molecules from article PMC4336329 (PLoS ONE, 2015).

Hit rate of the full screen: of about 310,000 compounds, about 14,000 (4.5%) showed an effect of 50% or more. The effect is printed as a negative number. The list comes from a sample in which strong results are over-represented; it also holds similar structures and randomly drawn compounds.
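Note: peak tail current of the secondary pulse compared with the same well before compound.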

Sequence of human ether-à-go-go-related gene (hERG) potassium channel (Q12809 whole entry, looked up): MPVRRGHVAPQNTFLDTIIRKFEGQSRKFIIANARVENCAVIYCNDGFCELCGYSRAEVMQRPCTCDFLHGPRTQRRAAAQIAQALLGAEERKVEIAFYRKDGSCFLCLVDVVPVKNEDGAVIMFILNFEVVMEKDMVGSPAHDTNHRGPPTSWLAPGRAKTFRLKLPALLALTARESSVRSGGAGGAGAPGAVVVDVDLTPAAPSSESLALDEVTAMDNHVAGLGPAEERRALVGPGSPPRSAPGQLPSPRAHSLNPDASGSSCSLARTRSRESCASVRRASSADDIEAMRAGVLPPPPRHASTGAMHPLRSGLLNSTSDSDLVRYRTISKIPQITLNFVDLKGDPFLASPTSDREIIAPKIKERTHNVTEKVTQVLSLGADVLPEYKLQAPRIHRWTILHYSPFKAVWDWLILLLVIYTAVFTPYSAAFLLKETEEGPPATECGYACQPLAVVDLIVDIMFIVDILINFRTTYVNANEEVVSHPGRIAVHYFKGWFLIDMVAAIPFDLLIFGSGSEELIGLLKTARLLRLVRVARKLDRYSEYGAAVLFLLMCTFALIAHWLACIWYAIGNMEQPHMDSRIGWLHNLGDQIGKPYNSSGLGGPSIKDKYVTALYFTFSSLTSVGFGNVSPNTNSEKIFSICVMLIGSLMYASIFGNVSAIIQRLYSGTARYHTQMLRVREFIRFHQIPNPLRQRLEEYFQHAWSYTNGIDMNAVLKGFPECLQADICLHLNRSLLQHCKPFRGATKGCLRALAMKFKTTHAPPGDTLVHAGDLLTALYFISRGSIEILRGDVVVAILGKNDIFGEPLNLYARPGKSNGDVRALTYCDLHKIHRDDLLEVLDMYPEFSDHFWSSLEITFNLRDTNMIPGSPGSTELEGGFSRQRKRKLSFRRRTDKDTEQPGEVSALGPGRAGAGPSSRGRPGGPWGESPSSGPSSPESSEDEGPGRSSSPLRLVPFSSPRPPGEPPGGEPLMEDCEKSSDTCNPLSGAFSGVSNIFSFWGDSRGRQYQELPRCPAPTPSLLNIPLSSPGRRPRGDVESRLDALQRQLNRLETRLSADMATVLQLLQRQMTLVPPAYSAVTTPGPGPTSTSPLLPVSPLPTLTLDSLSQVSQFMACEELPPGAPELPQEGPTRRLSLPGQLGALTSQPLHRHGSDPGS

The experiment concerns the target human ether-à-go-go-related gene (hERG) potassium channel (human, UniProt Q12809). As to the kind of experiment: primary screen, population patch clamp on CHO cells stably expressing hERG; higher = less effect of the substance.
Consider `COc1ccccc1Nc1nc(NCc2ccco2)c2ccccc2n1.Cl`, for which the “hERG current change (%, negative = inhibition) at 10uM” value is -20.3%. The same measure for `Cc1cc(NC(=O)c2ccc(N3C(=O)C4C5C=CC(C5)C4C3=O)cc2)no1` (stereo not shown): 8.53%; for `CC(C)(C)NC(=O)C(c1ccncc1)N(CC1CCCO1)C(=O)Cn1nnc(-c2ccc(F)cc2)n1` (stereo not shown): -3.33%; for `N/C(=N\OC(=O)c1ccc(=O)n(Cc2ccc(Cl)cc2)c1)c1ccccn1`: -33.2%. `CC(Oc1ccc2c3c(c(=O)oc2c1)CCCC3)C(=O)NCCCn1ccnc1` (stereo not shown): the “hERG current change (%, negative = inhibition) at 10uM” value is recorded as -2.45%. In the case of `COc1ccc(-c2cc(=O)oc3c(C)c(OC(C)C(=O)NCc4ccccn4)ccc23)cc1` (stereo not shown), the “hERG current change (%, negative = inhibition) at 10uM” value was found to be -9.16%. The same measure for `C=CCNC(=O)/C(=C/c1cn(-c2ccccc2)nc1-c1cccc([N+](=O)[O-])c1)NC(=O)c1ccccc1`: -3.58%; for `COc1ccc(N2C(=O)CC(N3CCN(c4ccc(C(=O)c5cccnc5)cc4)CC3)C2=O)cc1` (stereo not shown): -48.2%; for `CC(=O)Oc1ccc(C(=O)Nc2cccc(-c3nnc(-c4ccco4)o3)c2)cc1`: 0.775%.

As for `CCOC(=O)C1=C(c2ccccc2)O/C(=C(/C(=O)OC)C(F)(F)F)S1`, the “hERG current change (%, negative = inhibition) at 10uM” value is reported as -3.45%.

As to `Cc1ccc(NC(=S)N2CCn3cccc3C2c2cccnc2)cc1` (stereo not shown), the “hERG current change (%, negative = inhibition) at 10uM” value is reported as -37.3%. The same measure for `Cc1ccc(CN2CCN(Cc3nc4ccccc4nc3C)CC2CCO)cc1` (stereo not shown): -69.7%; for `CCOC(=O)N1CCN(c2ccc(O)cc2)CC1`: 15.6%. Regarding `CN(c1ccccc1)S(=O)(=O)c1cc(C(=O)OCC(N)=O)ccc1Cl`, the “hERG current change (%, negative = inhibition) at 10uM” value is recorded as -4.09%. The figure for `Cc1c(C=O)c2ccccc2n1Cc1ccc([N+](=O)[O-])cc1` is -78.1%.

On to `COc1ccc(-c2cn(Cc3ccc(C(N)=O)cc3)c(CCN)n2)cc1`, for which the “hERG current change (%, negative = inhibition) at 10uM” value is listed as -13.9%. The figure for `O=C(NC1CCCCC1)N1CCSC1=Nc1ccccc1` is -5.04%; for `CCOC(=O)c1sc(NC(=O)c2ccco2)nc1C` it is 13.3%; for `CC(C)(C)c1cc(NC(=O)COC(=O)c2ccc(O)cc2O)n(-c2ccccc2)n1` it is -79.3%. The figure for `Cc1ccc(C)c(NC(=S)N2CCCCCC2)c1` is 0.578%; for `O=C(O)CC1(CC(=O)NCc2cc(F)cc3c2OCOC3)CCCCC1` it is 6.25%. The figure for `Cc1cc(C(=O)N2CCN(c3ccc([N+](=O)[O-])cc3)CC2)no1` is -70.6%; for `CN(C)CCN(C(=O)C1=COCCO1)c1nc2ccc(F)cc2s1.Cl` it is -73%; for `O=C(NC(=O)N1CCN(c2ccc([N+](=O)[O-])cn2)CC1)c1ccccc1F` it is -24.5%. With `CN1CCN(c2ccccc2NC(=O)c2ccc(-c3ccccc3)cc2)CC1`, the “hERG current change (%, negative = inhibition) at 10uM” value is -31.6%. The same measure for `COc1ccc(S(=O)(=O)N2CCC(C(=O)N3CCN(C)CC3)CC2)cc1OC`: 17.3%; for `CCOc1ccccc1NC(=O)N1CCCC(c2nc(-c3ccc(C)o3)no2)C1` (stereo not shown): -52.5%.

Consider `COCCCN(C(=O)CCOc1ccc(C)cc1)c1c(N)n(Cc2ccccc2)c(=O)[nH]c1=O`, for which the “hERG current change (%, negative = inhibition) at 10uM” value was -20.2%.

Take `COCCn1c(=S)[nH]c2cc(C(=O)NCCc3ccccc3)ccc2c1=O`: the “hERG current change (%, negative = inhibition) at 10uM” value was found to be -2.2%. The same measure for `Cc1nn(CC(=O)N2CCN(S(=O)(=O)c3ccccc3)CC2)c(C)c1[N+](=O)[O-]`: -10%; for `C=CCN(Cc1nc(-c2ccccc2)no1)C(=O)c1ccoc1C`: -4.69%; for `CC(=O)Oc1ccc(NC(=O)Cc2ccccc2)cc1`: 24.9%. For `O=C(NCc1cccnc1)C(=O)Nc1nc2ccccc2s1`, the “hERG current change (%, negative = inhibition) at 10uM” value is reported as 3.9%. The figure for `CC(OC(=O)CCCNC(=O)c1ccc(Cl)cc1)C(=O)N(C)Cc1ccccc1` (stereo not shown) is -54.2%; for `CCOC(=O)N1CCN(CC(O)COc2ccccc2C(C)CC)CC1.Cl` (stereo not shown) it is 0.934%. The figure for `O=C(CN1CCN(S(=O)(=O)c2ccc(Br)cc2)CC1)N/N=C/c1ccc(Br)s1` is -17.6%. The figure for `C=CCN=C1N[C@@H](c2ccccc2)C(C(=O)OC)=C(C)N1CCOC` is -13%; for `Cc1nnc2c(NC3CCCC3)nc3ccccc3n12` it is -37.3%; for `CC(C)CCOP(N)(=O)Oc1ccccc1` (stereo not shown) it is 9.05%.

Regarding `COc1ccc(CC(NC(C)=O)C(=O)NC2CCN(S(=O)(=O)c3ccccc3)CC2)c(OC)c1` (stereo not shown), the “hERG current change (%, negative = inhibition) at 10uM” value amounted to 20.5%.

With `CCCn1nc2cc(C(=O)NCc3ccc(C)cc3)ccc2c1OCC`, the “hERG current change (%, negative = inhibition) at 10uM” value is listed as -1.4%. The same measure for `Cc1ccc(C2=NN(CCC(=O)NCCC(C)C)C(=O)CC2)cc1`: -24.5%; for `CCSc1ccc2nnc(-c3ccc(F)cc3)n2n1`: -55.6%; for `O=C(CCc1nnc2ccc(NCc3ccco3)nn12)N1CCN(c2ccccc2)CC1`: -56.3%.

On to `CCC(c1nnnn1Cc1cccs1)N1CCN(c2nc3ccccc3s2)CC1` (stereo not shown), for which the “hERG current change (%, negative = inhibition) at 10uM” value is -56.1%. The same measure for `Br.O=C(N=c1nc2ccccn2s1)c1ccccc1`: 14.1%; for `CN1CCN(c2nc3c(c(=O)[nH]c(=O)n3C)n2Cc2ccccc2)CC1`: -25.4%; for `Cc1ccc(S(=O)(=O)NC(CC(=O)NCC2CCCO2)c2ccco2)cc1` (stereo not shown): 24.9%. In the case of `OCC1(Cc2ccccc2C(F)(F)F)CCN(Cc2ccncc2)CC1`, the “hERG current change (%, negative = inhibition) at 10uM” value came to -13.8%. With `O=c1oc2cc(Br)ccc2n1Cc1ccccc1`, the “hERG current change (%, negative = inhibition) at 10uM” value was 18.6%. The same measure for `CN(C)CCCNc1ncnc2c1c(-c1ccccc1)cn2-c1ccccc1`: -64.4%; for `O=C(COc1ccc(Cl)cc1)N(Cc1ccc(F)cc1)C1CCS(=O)(=O)C1` (stereo not shown): -63.3%; for `COc1cccc(CC(=O)N2CCCC(CO)(Cc3ccc(F)cc3F)C2)c1` (stereo not shown): -0.432%. The figure for `COC(=O)CN(c1ccc(Cl)cc1C)S(C)(=O)=O` is 13.9%; for `CC(C)C(=O)Nc1ccc(NC(=O)c2ccc3c(c2)OCO3)cc1` it is 10.2%; for `COc1ccc(NC(=O)c2ccc(Br)c(S(=O)(=O)N3CCOCC3)c2)cc1` it is 1.53%. The same measure for `Cc1ccc(-c2ccc(S(=O)(=O)NCC3CCCO3)cc2)cc1` (stereo not shown): 26.2%; for `O=C1CC2(CCN(C(=O)COc3ccccc3F)CC2)Oc2ccccc21`: -49.1%; for `CCOc1ccccc1C1CC(c2ccc(F)cc2)Nc2nc(N)nn21` (stereo not shown): -48.1%.

Turning to `O=C(CCCc1ccccc1)Nc1ccnn1C1CCN(Cc2ccccc2F)CC1`, the “hERG current change (%, negative = inhibition) at 10uM” value is -49%. The figure for `COc1ccc(NS(=O)(=O)c2ccc(C)c(C(=O)N(C)CC(=O)Nc3cccc(OC)c3)c2)cc1` is -9.42%; for `N/C(=N\OC(=O)c1cc(Br)ccc1Cl)c1ccccn1` it is 13.1%.

In the case of `CCN(CC)c1ccc(N=Cc2c(O)n(-c3ccccc3C)c(=O)[nH]c2=O)cc1`, the “hERG current change (%, negative = inhibition) at 10uM” value is -29.2%. The figure for `O=C(NCc1ccco1)Nc1ccc2snnc2c1` is 2.51%; for `CC(C)(C)n1nnnc1C(c1cccs1)N1CCN(Cc2ccc3c(c2)OCO3)CC1` (stereo not shown) it is -19.4%; for `O=C(c1ccc(F)c(F)c1)N1CCC2(CC1)NCCc1[nH]cnc12` it is 10.3%. The figure for `O=C(COC(=O)c1ccccc1C(=O)c1ccc(Cl)cc1)NCC1CCCO1` (stereo not shown) is 1.96%; for `CCc1nn(CC(=O)NCCCc2ccccc2)c(=O)c2cc3cc(F)ccc3n12` it is 1.58%. For the molecule `COc1cc(CCCN2C(=S)NC[C@@H]2CC2CCCCC2)cc(OC)c1OC`, the “hERG current change (%, negative = inhibition) at 10uM” value is reported as -1.89%. The figure for `Cc1cccc(OCCC(=O)Nc2ccc(N3CCOCC3)cc2N2CCOCC2)c1` is -19.7%; for `O=C1C2CCCN2C(=O)N1CCCCN1CCN(c2cccc(Cl)c2)CC1` (stereo not shown) it is -65.6%.

On to `COc1ccccc1CNS(=O)(=O)c1cc(-c2cc(C)no2)ccc1C(C)C`, for which the “hERG current change (%, negative = inhibition) at 10uM” value is reported as 5.07%. The same measure for `Cc1ccc(S(=O)(=O)N(C)C)cc1NC(=O)C1Cc2ccccc2CN1C(=O)c1ccco1` (stereo not shown): -9.91%; for `COc1ccc(OC)c(/C=N/N(CCC#N)C2=NS(=O)(=O)c3ccccc32)c1`: 6.86%. The figure for `CC1Oc2cc3c(-c4c(O)cc(O)c5c(O)c6c(cc45)OC(C)C(C)C6=O)c(O)cc(O)c3c(O)c2C(=O)C1C` (stereo not shown) is 10.8%; for `CC(C(=O)N1CCOCC1)c1ccc([N+](=O)[O-])cc1` (stereo not shown) it is 9.94%; for `O=C(O)c1cccc(CSc2nnc(Cc3ccccc3)o2)c1` it is -5.18%. The figure for `CCCCc1cc(=O)oc2c(CN3CCCC3)c(O)c(Cl)cc12` is -20.9%; for `CCOC(=O)C1(CCOC)CCN(Cc2nc(C(C)C)cs2)CC1` it is 41%; for `CC(C)c1ccc2c(c1)C(N1CCNCC1)Cc1ccc(F)cc1S2.O.O=C(O)/C=C\C(=O)O` (stereo not shown) it is 5.51%.

Turning to `Fc1ccc(-n2cc(CNCCc3cccnc3)c(-c3ccccc3Cl)n2)cc1`, the “hERG current change (%, negative = inhibition) at 10uM” value is given as -51.9%.

Regarding `Cc1ccc(OCC(=O)N2CCCCCCC2)cc1`, the “hERG current change (%, negative = inhibition) at 10uM” value stood at 7.87%. The same measure for `CCOc1cc(/C=N/NC(=O)CN2CCCCC2)ccc1OCc1ccccc1`: -59.9%; for `CCN(CC)C(=O)Cn1cc(C(=O)C(=O)N2CCN(c3ccccc3)CC2)c2ccccc21`: -0.908%; for `O=C1C(NS(=O)(=O)c2ccc(Br)cc2)=C(N2CCCCC2)C(=O)c2ccccc21`: -33.1%. The figure for `CCOc1ccc(-n2c(-c3ccccc3)nnc2-c2ccccc2)cc1` is -6.7%; for `CCOc1cc(/C=N/NS(=O)(=O)c2ccccc2)ccc1OS(=O)(=O)c1ccc(C)cc1` it is 2.1%; for `CCCN1CCC(=O)N([C@H](CSc2ccc(OC)cc2)c2ccccc2)CC1` it is -76.5%. The figure for `COCCn1c(SCC(=O)Nc2ccc3c(c2)CCC3)nc2ccccc2c1=O` is 4.46%; for `COc1cccc(CSc2nc3nc(C)cc(C)n3n2)c1` it is -4.72%.

As to `Cc1ccn(CCNC(=O)C2CCC(=O)N(CCc3ccc(Cl)cc3)C2)n1` (stereo not shown), the “hERG current change (%, negative = inhibition) at 10uM” value is recorded as -55.3%. As for `CC(C)C(=O)N1CCN(c2ccccc2NC(=O)c2ccc(C#N)cc2F)CC1`, the “hERG current change (%, negative = inhibition) at 10uM” value is given as -72.2%. Consider `Cc1ccccc1Cn1c(CN2CCN(C(=O)c3ccco3)CC2)nc2c1c(=O)n(C)c(=O)n2C`, for which the “hERG current change (%, negative = inhibition) at 10uM” value was -45%.

Take `O=C1c2ccccc2C2(c3ccccc3)NCCN12` (stereo not shown): the “hERG current change (%, negative = inhibition) at 10uM” value was determined as 5.86%.
